Screening results: PubChem BioAssay, National Center for Advancing Translational Sciences (NCATS)
KB-V1 MDR tox = qHTS assay for MDR1-selective chemotherapeutics: Primary screen using the drug-selected MDR subline cells KB-V1 | KB-V1 MDR cells viability, CellTiter-Glo, 72 h | Potency, µM (highest dose often 46.1 µM), usual class: cytotoxic | 3.4% of 400,000 active; note: % is set by controls: 0 for no effect and ±100 for the full control effect; nearly all actives have a fitted effect of over 60% in size
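Readout: CellTiter-Glo luminescence, 10 min after addition. Cells: KB-V1 MDR subline, 72 h at 37 degrees C with compound. Analysis: corrected, normalized data fitted to concentration-effect curves.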
SW480 rerep = A quantitative high throughput screen for small molecules that induce DNA re-replication in SW480 colon adenocarcinoma cells. SW480 DNA re-replication, Hoechst DNA content imaging, 48 h. Potency, µM (titrated, usually from 46.1 µM), inactives show at the top dose re-replication activation, hits mostly activators. 1.8% of 340,000 active. AID 624297, 2012; note: % of control where 0% means no effect; nearly all actives have a fitted effect of over 55% in size
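Image-based DNA-content assay: after two days of treatment, nuclei were labelled with the DNA dye Hoechst and imaged, and hits were compounds raising the count of nuclei showing high fluorescence intensity.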
HT1080 IDH1KD tx = qHTS for induction of synthetic lethality in tumor cells producing 2HG: qHTS for the HT-1080-IDH1KD cell line; HT-1080 IDH1 knockdown viability, ATP luminescence, 48 h; Potency, µM (series often up to 46.1 µM), inactives show top-dose activity, negative = toxicity, usual class: cytotoxic; 2% of 360,000 active;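 note: 0% = DMSO wells and -100% = cell-free medium wells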
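HT-1080-IDH1KD cells (IDH1 knocked down), 750/well in RPMI with 5% FBS, treated with compound 48 h at 37 degrees C. Viability by CellTiter-Glo luminescence, normalised to DMSO and no-cell wells; concentration-response curves classed.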
MCF10A rerep = A quantitative high throughput screen for small molecules that induce DNA re-replication in MCF 10a normal breast cells. MCF 10A DNA re-replication, Hoechst nuclear intensity, 48 h. Potency, µM (doses to about 46.1 µM), inactives show top-dose activity, positive = re-replication, usual class: activators. 2.9% of 350,000 active. AID 624296, 2012; note: % of control where 0% means no effect; nearly all actives have a fitted effect of over 50% in size
KB-3-1 cytotox = qHTS assay for MDR1-selective chemotherapeutics: Primary screen using the parental adenocarcinoma cell KB-3-1 | 1.4% of 400,000 active | Potency, µM (titrated, usually from 46.1 µM), most hits filed as cytotoxic | KB-3-1 viability, CellTiter-Glo ATP luminescence, 72 h; note: % is set by controls: 0 for no effect and ±100 for the full control effect; nearly all actives have a fitted effect of over 60% in size
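Parental KB-3-1 viability, qHTS format: 72 h compound exposure, 37 °C; CellTiter-Glo; media-only wells and DMSO plates as controls; concentration-effect fits on corrected data.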
HT1080NT lethal = qHTS for induction of synthetic lethality in tumor cells producing 2HG: qHTS for the HT-1080-NT fibrosarcoma cell line. HT-1080-NT fibrosarcoma viability, CellTiter-Glo ATP luminescence, 48 h. Potency, µM (titrated, usually from 46.1 µM), for inactives: top-dose activity, negative = less viability, actives largely listed as cytotoxic. 1.6% of 360,000 active;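 note: NT is the 2HG producing partner of a matched IDH1 knockdown line; 0% = DMSO-treated cells and -100% = media-only wells without cells; nearly all actives have a fitted effect of over 55% in size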
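Read-out is CellTiter-Glo luminescence after 10 minutes at room temperature, following 48 hours' compound treatment of HT-1080-NT cells (750 cells/well, RPMI, 5% FBS, 37 degrees C).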
* marks the source's active call; other numbers are inactive results; ! = not confirmed by another sample; [ ] = another dose, or the depositor's remark. Sampled rows, rich in hits. Any-hit rate of the full collection: about 7.9%. Calls come from the whole dose curve; as a rule, active = well fitted curve in the direction sought with a large enough effect; inconclusive = small, poorly fitted or top-dose-only effect, or another doubt; inactive = no such curve, though single readings can be large; an effect the other way counts as inactive or inconclusive. Potency is the fitted concentration of half-maximal effect.

COc1cc2nc(N3CCCN(C)CC3)nc(N)c2cc1OC was read as HT1080 IDH1KD tx -15.3% and HT1080NT lethal -2.8%.
O=C1c2ccccc2C(=O)N1CCc1csc(-c2cccc(F)c2)n1 was read as KB-V1 MDR tox 16.4µM*, SW480 rerep 1.4%, HT1080 IDH1KD tx -10.5%, MCF10A rerep inconclusive, KB-3-1 cytotox inactive and HT1080NT lethal -7.0%.
For CCOc1ccccc1-c1cc(-c2n[nH]c(=S)n2CC)c2ccccc2n1 the results were KB-V1 MDR tox inactive, SW480 rerep 21.4%, HT1080 IDH1KD tx 0.6%, MCF10A rerep 30.5%, KB-3-1 cytotox inactive and HT1080NT lethal -6.4%.
For CCOC(=O)N1CCN(C(c2ccnc3ccccc23)c2nnnn2-c2ccc3c(c2)OCCO3)CC1 (centres undefined) the results were KB-V1 MDR tox 18.4µM*, HT1080 IDH1KD tx inconclusive, KB-3-1 cytotox inconclusive and HT1080NT lethal inconclusive.
Screening CCOc1ccccc1N1CCN(C(=O)C2CSC3(C)CCC(=O)N23)CC1 (centres undefined) returned KB-V1 MDR tox 18.4µM*, SW480 rerep -5.4%, HT1080 IDH1KD tx -7.8%, MCF10A rerep -6.4%, KB-3-1 cytotox inactive and HT1080NT lethal 3.7%.
For CC(/C=C/c1ccccc1F)=N\NC(=O)c1ccc(Cl)cc1 the results were KB-V1 MDR tox inactive, SW480 rerep 18.1%, HT1080 IDH1KD tx 7.31µM*, MCF10A rerep inconclusive, KB-3-1 cytotox inactive and HT1080NT lethal 4.61µM*.
`c1ccc2c(OCCCN3CCCCCC3)cccc2c1` gave KB-V1 MDR tox inactive, SW480 rerep -2.9%, HT1080 IDH1KD tx -4.2%, MCF10A rerep 17.1%, KB-3-1 cytotox inactive and HT1080NT lethal inconclusive.
`COc1cc2nc(NC(=O)c3ccc(S(=O)(=O)N4CCc5ccccc54)cc3)sc2cc1OC` gave KB-V1 MDR tox 7.31µM* and KB-3-1 cytotox inconclusive.
Screening CC(Oc1ccc(C#N)cc1)C(=O)N1CC=C(c2ccccc2)CC1 (centres undefined) returned KB-V1 MDR tox 13µM*, SW480 rerep inconclusive, HT1080 IDH1KD tx inconclusive, MCF10A rerep 16.4µM*, KB-3-1 cytotox 16.4µM* and HT1080NT lethal inconclusive.
For Cn1c(Oc2ccc(F)cc2)c(C=O)c2ccccc21 the results were KB-V1 MDR tox inactive, SW480 rerep 11.4%, HT1080 IDH1KD tx -20.9%, MCF10A rerep 14.4%, KB-3-1 cytotox inactive and HT1080NT lethal -22.1%.
CC(=O)Nc1ccc(NC(=O)Cn2cnc3c(nnn3Cc3ccc(F)cc3)c2=O)cc1 was read as KB-V1 MDR tox inactive, SW480 rerep 2.7%, HT1080 IDH1KD tx -4.1%, MCF10A rerep 10.6%, KB-3-1 cytotox inactive and HT1080NT lethal -13.4%.
Cc1ccc2[nH]c(=O)c(CN(CCc3ccccc3)Cc3nnnn3CC3CCCO3)cc2c1 (centres undefined) was read as KB-V1 MDR tox 14.6µM*, SW480 rerep 1.3%, HT1080 IDH1KD tx -4.6%, MCF10A rerep -8.5%, KB-3-1 cytotox inactive and HT1080NT lethal -4.1%.
COc1ccc(NC2=Nc3cccc4cccc2c34)cc1OC was read as KB-V1 MDR tox inconclusive, SW480 rerep -1.6%, HT1080 IDH1KD tx -0.8%, MCF10A rerep -0.3%, KB-3-1 cytotox inactive and HT1080NT lethal -30.7%.
COc1cccc(CN(C)C(=O)Cn2cc(C)c(=O)[nH]c2=O)c1 was read as KB-V1 MDR tox inactive, SW480 rerep inconclusive, HT1080 IDH1KD tx 1.0%, MCF10A rerep inconclusive, KB-3-1 cytotox inactive and HT1080NT lethal 1.1%.
CC(C)c1ccc2c(c1)[C@H]1OCC[C@H]1[C@@H](c1cccs1)N2 was read as KB-V1 MDR tox 2.31µM*, SW480 rerep 9.2µM*, HT1080 IDH1KD tx 3.26µM*, MCF10A rerep 7.31µM*, KB-3-1 cytotox 6.51µM* and HT1080NT lethal 2.91µM*.
`CC(=O)c1cccc(NC(=O)COC(=O)c2ccc(S(C)(=O)=O)c([N+](=O)[O-])c2)c1` gave KB-V1 MDR tox inactive, SW480 rerep inconclusive, HT1080 IDH1KD tx inconclusive, MCF10A rerep 2.59µM*, KB-3-1 cytotox inactive and HT1080NT lethal inconclusive.
For CC1CCN(S(=O)(=O)c2ccc(C(=O)Nc3ccccc3-c3nc4ccccc4[nH]3)cc2)CC1 the results were KB-V1 MDR tox 16.4µM*, SW480 rerep 1.1%, HT1080 IDH1KD tx 0.0%, MCF10A rerep 1.5%, KB-3-1 cytotox inconclusive and HT1080NT lethal -0.6%.
For Cc1[nH]c(-c2ccc(F)cc2)cc1C(=O)N1CCN(c2cccc(Cl)c2)CC1 the results were KB-V1 MDR tox inconclusive, SW480 rerep inconclusive, HT1080 IDH1KD tx inconclusive, MCF10A rerep 9.2µM*, KB-3-1 cytotox inactive and HT1080NT lethal inconclusive.
For CC(=O)c1c(C)[nH]c(C(=O)NCCc2cccc(C)c2)c1C the results were KB-V1 MDR tox inactive, SW480 rerep -43.9%, HT1080 IDH1KD tx inconclusive, MCF10A rerep 3.6%, KB-3-1 cytotox inactive and HT1080NT lethal -15.2%.
COc1ccc(S(=O)(=O)N(C)CC(=O)Nc2ccccc2C(F)(F)F)cc1Cl was read as KB-V1 MDR tox 14.6µM*, SW480 rerep -1.4%, HT1080 IDH1KD tx -5.5%, MCF10A rerep -9.7%, KB-3-1 cytotox inactive and HT1080NT lethal -7.6%.
Screening CCCCC(=O)N1CCc2cc(OC)c(OC)cc2C1COc1ccc(OC)cc1 (centres undefined) returned KB-V1 MDR tox inconclusive and KB-3-1 cytotox inactive.
`CCn1c(-c2cc3ccccc3cc2O)n[nH]c1=S` gave KB-V1 MDR tox 20.6µM*, SW480 rerep 3.5%, HT1080 IDH1KD tx -21.0%, MCF10A rerep 3.8%, KB-3-1 cytotox inconclusive and HT1080NT lethal -2.8%.
O=C(CNS(=O)(=O)c1ccc(Br)s1)N1CCN(c2ccc(F)cc2)CC1 was read as KB-V1 MDR tox 18.4µM*!, SW480 rerep 0.5%, HT1080 IDH1KD tx -1.2%, MCF10A rerep 11.5%, KB-3-1 cytotox 23.1µM*! and HT1080NT lethal -2.0%.
For CCc1ccc2nc(N(CCN(CC)CC)C(=O)c3ccco3)sc2c1 the results were KB-V1 MDR tox inactive and KB-3-1 cytotox inactive.
`CCCN1CCN(C(=O)C2CCN(c3nnc(C)c4c(C)n(-c5ccc(C)cc5)nc34)CC2)CC1` gave KB-V1 MDR tox inactive, SW480 rerep 4.7%, HT1080 IDH1KD tx inconclusive, MCF10A rerep 1.1%, KB-3-1 cytotox inconclusive and HT1080NT lethal inconclusive.
